A number with no mark means an inactive call. Results filed as inconclusive are left out. Active and inactive are the calls of the source. Calls come from the whole dose curve; as a rule, active = well fitted curve in the direction sought with a large enough effect in the repeat runs; inconclusive = weak or mixed curves; inactive = no such curve, though single readings can be large; an effect the other way counts as inactive or inconclusive.

Test [1] can be described thus: qHTS RealTime-Glo MT Cell Viability Assay in HEK293 cells - 32 hour (AID 1224868). Note: top concentration of the series differs between compounds; nearly all actives have a fitted effect of over 50% in size. Summed up: (§1)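 Nonlytic real-time viability readout: viable cells convert prosubstrate to NanoLuc substrate, giving luminescence proportional to live cell number. HEK293, 600 cells/well, compound added after 5 h, continuous culture at 37 C.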
Background: In qHTS, concentration-response curves come from the screen itself.

Test [2] is described as follows: A CellTox Green Cytotoxicity Assay to monitor cytotoxicity in HEK293 cells - 0 hour (AID 1224869). Note: nearly all actives have a fitted effect of over 50% in size. The gist of the method:
(§2)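 HEK293 cells premixed with CellTox Green dye were seeded at 600 cells/well and left 5 h at 37 C/5% CO2 before pin transfer of 23 nL compound in DMSO. Fluorescence from dye bound to dead-cell DNA was read during 40 h treatment.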

The nature of test [3]: qHTS RealTime-Glo MT Cell Viability Assay in HepG2 cells - 40 hour (AID 1224870). Note: nearly all actives have a fitted effect of over 50% in size. Summed up:
(§3)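 Real-time viability: cells seeded at 600 per well together with NanoLuc and cell-permeant prosubstrate, compounds added after 5 h incubation. Luminescence tracked at 0, 8, 16, 24, 32 and 40 h of exposure.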

Test [4] is described as follows: A CellTox Green Cytotoxicity Assay to monitor cytotoxicity in HEK293 cells - 40 hour (AID 1224871). Note: nearly all actives have a fitted effect of over 45% in size. Note: potency is the fitted concentration of half-maximal effect. Summed up:
as §2

Test [5] is described as follows: qHTS RealTime-Glo MT Cell Viability Assay in HEK293 cells - 16 hour (AID 1224872). Note: top concentration of the series differs between compounds; nearly all actives have a fitted effect of over 50% in size. Summed up: as §1
Test [6] can be described thus: qHTS RealTime-Glo MT Cell Viability Assay in HEK293 cells - 40 hour (AID 1224874). Note: nearly all actives have a fitted effect of over 50% in size. The conditions noted are these: RealTime-Glo luminescence, active compounds read low. Summed up: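 HEK293 cells mixed with RealTime-Glo reagents (NanoLuc plus cell-permeant prosubstrate) at 600 cells/well, preincubated 5 h at 37 C/5% CO2, then given 23 nL compound in DMSO. Nonlytic luminescence from viable cells was read at 0, 8, 16, 24, 32 and 40 h.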

The nature of test [7]: A CellTox Green Cytotoxicity Assay to monitor cytotoxicity in HEK293 cells - 24 hour (AID 1224875). Note: nearly all actives have a fitted effect of over 45% in size. Note: potency is the fitted concentration of half-maximal effect. Summed up:
as §2

A short description of test [8]: A CellTox Green Cytotoxicity Assay to monitor cytotoxicity in HepG2 cells - 16 hour (AID 1224876). Note: nearly all actives have a fitted effect of over 45% in size. Note: potency is the fitted concentration of half-maximal effect. The gist of the method:
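HepG2 cells were seeded together with the CellTox Green dye at 600 cells/well, left 5 h at 37 C/5% CO2, then given compounds in DMSO. Fluorescence from dye bound to dead-cell DNA was read repeatedly over 40 h of treatment at 37 C.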

Test [9] is described as follows: qHTS RealTime-Glo MT Cell Viability Assay in HepG2 cells - 32 hour (AID 1224877). Note: nearly all actives have a fitted effect of over 55% in size. Summed up:
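Luminescence read-out: viable HepG2 cells reduce a prosubstrate to a NanoLuc substrate, giving a signal proportional to live cell number. Reads taken at 0, 8, 16, 24, 32 and 40 h of compound exposure at 37 C.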

Test [10] is described as follows: qHTS RealTime-Glo MT Cell Viability Assay in HepG2 cells - 8 hour (AID 1224873). Note: nearly all actives have a fitted effect of over 55% in size. Summed up:
as §3
% is set by controls: 0 for no effect and ±100 for the full control effect.

Turning to `Cc1cc(N)no1`, the outcome in test [1], in [2], in [3], in test [5] and in [9] was inactive. For the same compound, the Potency result in test [4], in test [7] and in test [8] was “inactive” throughout. For the same compound, in test [6], the max response is 13.5%.

Take `CCCCOCCCC`: the compound was classed as inactive in test [1], in test [2], in test [3], in [5], in [10] and in test [9]. Also, the max response in test [6] is 8.08%. The Potency result in test [8] was “inactive”.

For `N[C@H]1C(O)O[C@H](CO)[C@@H](O)[C@@H]1O` (stereo partly specified), the result in test [1], in test [2], in [3], in test [10] and in [9] was inactive. Also, the Potency entry in test [4], in test [7] and in test [8] was “inactive” each time. Moreover, the max response in test [6] is -1.72%.

Consider `O=C1Nc2ccccc2C1=O`, for which the outcome in test [2], in [3] and in test [9] was inactive. Besides, the Potency result in [4], in [7] and in [8] was “inactive” throughout.

On to `CC(C)OC(=O)C(C(=O)OC(C)C)=C1SC=CS1`, for which the outcome in [2], in test [3], in test [10] and in test [9] was inactive. Also, the Potency result in test [4], in [7] and in test [8] was “inactive” in each case.

Consider `CC(=O)c1c(C)cc(C(C)(C)C)cc1C`, for which the call in [2], in [3], in [10] and in test [9] was inactive. The results for the Potency in test [4], in test [7] and in test [8] were 24.5 µM (active), 21.9 µM (active) and 38.9 µM (active), respectively.

For `C[n+]1ccccc1/C=N/O`, the call in test [1], in [2], in test [3], in test [5] and in test [9] was inactive. In addition, the Potency result in test [4], in test [7] and in [8] was “inactive” in each case. For the same compound, the max response in test [6] is 0.0286%.

For the compound `CC(=O)c1ccc2ccc3ccccc3c2c1`, the call in test [2], in test [3] and in [10] was inactive. The Potency result in test [4], in [7] and in [8] was “inactive” in each case.

For the compound `C[C@]12C=CC(=O)C=C1[C@@H](F)C[C@@H]1[C@@H]2[C@@H](O)C[C@@]2(C)[C@H]1CC[C@]2(O)C(=O)CO`, the result in test [1], in test [2], in test [3], in [5] and in test [9] was inactive. The Potency result in test [4], in [7] and in [8] was “inactive” throughout. Moreover, the max response in [6] is -0.454%.

Take `Cc1nnc(C(=O)NC(C)(C)c2nc(C(=O)NCc3ccc(F)cc3)c(O)c(=O)n2C)o1`: the compound was classed as inactive in test [2], in test [3], in test [5], in [10] and in test [9]. The Potency result in test [4], in test [7] and in [8] was “inactive” each time. Also, in test [6], the max response was 21.7%.

On to `CCN(CC)CC(=O)Oc1ccc(NC(C)=O)cc1`, for which the result in test [2], in [3], in test [10] and in test [9] was inactive. Moreover, the Potency result in [4], in test [7] and in test [8] was “inactive” throughout.

On to `N=C(N)N`, for which the outcome in [1], in test [3], in test [5] and in [9] was inactive. Further, the Potency entry in [4], in test [7] and in test [8] was “inactive” throughout. Besides, the max response in test [6] was -0.588%.

Turning to `CCOC(=O)COc1ccc2c(C)c(CCN(CC)CC)c(=O)oc2c1Cl`, the call in test [1], in [2], in test [3], in test [10] and in test [9] was inactive. In addition, the Potency result in test [4], in test [7] and in test [8] was “inactive” each time. For the same compound, the max response in [6] is 1.31%.

As for `CC/C=C/CCCCCCCCCCOC(C)=O`, the result in test [1], in test [2], in test [3], in test [5] and in [9] was inactive. In addition, the Potency result in [4], in [7] and in [8] was “inactive” each time.

For the compound `C=CC(=O)OCC[N+](C)(C)C`, the compound was classed as inactive in [1], in [2], in test [3], in [5] and in test [9]. Also, the Potency result in [4], in [7] and in [8] was “inactive” each time. In addition, in test [6], the max response was 10.3%.

Regarding `CCCCCCCCC1CO1` (stereo unspecified), the compound was classed as inactive in [1], in test [2], in [3], in test [5] and in [9]. Also, the Potency entry in test [4], in test [7] and in test [8] was “inactive” throughout. The max response in test [6] is -0.591%.

As for `Cc1ccc(OC(=O)CC(C)C)cc1`, the outcome in test [1], in [2], in test [3], in test [5], in test [10] and in [9] was inactive. In addition, the max response in test [6] was 3.9%. The Potency entry in test [7] and in [8] was “inactive” in each case.

As to `CCCC(=O)C(CC)Sc1ccoc1C` (stereo unspecified), the result in test [1], in [2], in [3], in test [5] and in test [9] was inactive. For the same compound, in [6], the max response is -5.27%. The Potency entry in [7] and in test [8] was “inactive” each time.

The values are drawn from PubChem BioAssay (Tox21).
